PubChem BioAssay (Tox21)
“And” between values parts separate entries of the source, which are not always exact repeats. Equal values may be shown once. Inconclusive results are not listed. Some compounds were tested as several samples or in several runs, with calls that do not always agree. The source made the active and inactive calls. Unless noted, the call rests on the fitted dose curve; in most records, active means well fitted curve in the direction sought with a large enough effect in the repeat runs; inconclusive means weak or mixed curves; inactive means no such curve, though single readings can be large; an effect the other way counts as inactive or inconclusive.

Tests used:
[1] = qHTS assay to test for compound auto fluorescence at 460 nm (blue) in HEK293 cell free culture (AID 720681)
How it was run: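 Blue fluorescence (Ex 405/Em 460 nm, triamterene-equivalent) was read immediately after pin transfer of compound or DMSO into medium (DMEM, 10% FBS) without cells.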

[2] = qHTS assay to test for compound auto fluorescence at 535 nm (green) in HEK293 cell free culture (AID 720682)
How it was run: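 DMEM + 10% FBS, cell-free; cpd or DMSO pinned in; Ex485/Em535 read; output as fluorescein-equivalent signal.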

[3] = qHTS assay to test for compound auto fluorescence at 590 nm (red) in HEK293 cell free culture (AID 720683)
How it was run: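 Red-channel autofluorescence of compounds in culture medium (DMEM, 10% FBS), no cells, measured at 540/590 nm. Rose Bengal sodium is the reference fluorophore for equivalence.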

[4] = qHTS assay to test for compound auto fluorescence at 590 nm (red) in HepG2 cell free culture (AID 720684)
How it was run: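 Steps: dispense MEM/10% FBS medium, no cells; pin compound or DMSO vehicle; read red channel, Ex/Em 540/590 nm. Output given as Rose Bengal sodium equivalents.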

[5] = qHTS assay to test for compound auto fluorescence at 460 nm (blue) in HepG2 cell free culture (AID 720685)
How it was run: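 Compound (23 nL) or DMSO pinned into cell-free MEM with 10% FBS; blue fluorescence read at 405/460 nm excitation/emission, expressed as auto-fluorescence equivalency to triamterene.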

[6] = qHTS assay to test for compound auto fluorescence at 535 nm (green) in HepG2 cell free culture (AID 720686)
[7] = qHTS assay to test for compound auto fluorescence at 460 nm (blue) in HepG2 cells (AID 720687)
How it was run: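 Blue-channel autofluorescence (Ex/Em 405/460 nm, triamterene-equivalent) was measured after 1 hr compound exposure at 37 C, 5% CO2. Cells were HepG2, plated overnight at 37 C in MEM plus 10% FBS.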

[8] = target: Glucocorticoid receptor (Homo sapiens) (UniProt P04150); assay: qHTS assay to identify small molecule agonists of the glucocorticoid receptor (GR) signaling pathway (AID 720691; active means well fitted activation curve with a large enough effect in the signal ratio in the repeat runs, not every such curve was filed as active; the % refers to the signal ratio; further: potency means the concentration at half of the fitted maximal effect)
How it was run: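 Beta-lactamase reporter activity, read as fluorescence intensity, was measured in GR-bla HeLa cells exposed to compounds for 18 h at 37 C and then loaded with LiveBLAzer B/G FRET substrate for 2 h at room temperature.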

[9] = target: Glucocorticoid receptor (Homo sapiens) (UniProt P04150); assay: qHTS assay to identify small molecule antagonists of the glucocorticoid receptor (GR) signaling pathway (AID 720692; active means well fitted inhibition curve with a large enough effect in the signal ratio in the repeat runs, not every such curve was filed as active; the % refers to the signal ratio; further: potency means the concentration at half of the fitted maximal effect)
How it was run: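 Fluorescence from cleaved LiveBLAzer B/G FRET substrate reports GRE-driven beta-lactamase in HeLa cells; compounds are tested against 5 nM dexamethasone (final) over 18 h at 37 C, substrate incubation 2 h at room temperature.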

[10] = qHTS assay to identify small molecule antagonists of the glucocorticoid receptor (GR) signaling pathway - cell viability counter screen (AID 720693); further: nearly all actives have a fitted effect of over 55% in size; further: potency means the concentration at half of the fitted maximal effect
[11] = qHTS assay for identifying genotoxic compounds that show differential cytotoxicity against isogenic chicken DT40 cell lines with known DNA damage response pathways - wild type cell line (AID 743012); further: nearly all actives have a fitted effect of over 60% in size; further: potency means the concentration at half of the fitted maximal effect
How it was run: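 Quantitative HTS on parental DT40 cells: 40 h compound treatment at 37 C/5% CO2, with viability then determined by CellTiter-Glo luminescence. Values serve as the DNA repair-proficient reference for differential cytotoxicity.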

[12] = qHTS assay for identifying genotoxic compounds that show differential cytotoxicity against isogenic chicken DT40 cell lines with known DNA damage response pathways - Rev3 mutant cell line (AID 743014); further: nearly all actives have a fitted effect of over 55% in size; further: potency means the concentration at half of the fitted maximal effect
[13] = qHTS assay for identifying genotoxic compounds that show differential cytotoxicity against isogenic chicken DT40 cell lines with known DNA damage response pathways - Rad54/Ku70 mutant cell line (AID 743015); further: nearly all actives have a fitted effect of over 60% in size; further: potency means the concentration at half of the fitted maximal effect
[14] = qHTS assay to identify small molecule antagonists of the androgen receptor (AR) signaling pathway - cell viability counter screen (AID 743033; further: nearly all actives have a fitted effect of over 45% in size; further: potency means the concentration at half of the fitted maximal effect)
[15] = qHTS assay to identify small molecule antagonists of the androgen receptor (AR) signaling pathway using the MDA cell line - cell viability counter screen (AID 743041; further: nearly all actives have a fitted effect of over 45% in size; further: potency means the concentration at half of the fitted maximal effect)
How it was run: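 Cells were plated at 3,000 per well and left 5 h. Compounds in DMSO were then pinned in, followed by R1881. After 16 h at 37C, CellTiter-Fluor fluorescence gave viability.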

[16] = target: Androgen receptor (Homo sapiens) (UniProt P10275); assay: qHTS assay to identify small molecule antagonists of the androgen receptor (AR) signaling pathway (AID 743035; active means well fitted inhibition curve with a large enough effect in the signal ratio in the repeat runs, not every such curve was filed as active; the % refers to the signal ratio; further: potency means the concentration at half of the fitted maximal effect)
How it was run: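 Cell line: GeneBLAzer AR-UAS-bla GripTite (HEK293). Stimulus: R1881 added after compound. Exposure: 16 h, 37C, 5% CO2. Readout: LiveBLAzer B/G FRET fluorescence after 2 h at room temperature.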

[17] = target: Androgen receptor (Homo sapiens) (UniProt P10275); assay: qHTS assay to identify small molecule agonists of the androgen receptor (AR) signaling pathway using the MDA cell line (AID 743040; further: nearly all actives have a fitted effect of over 20% in size)
How it was run: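 Cells plated, 5 h at 37C/0% CO2; compound or DMSO pinned; 16 h at 37C; ONE-Glo added; luminescence measured after 30 min at room temperature. Reporter line: MDA-kb2 with MMTV-luciferase responsive to AR and GR.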

[18] = target: Androgen receptor (Homo sapiens) (UniProt P10275); assay: qHTS assay to identify small molecule antagonists of the androgen receptor (AR) signaling pathway using the MDA cell line (AID 743042; further: nearly all actives have a fitted effect of over 55% in size; further: potency means the concentration at half of the fitted maximal effect)
How it was run: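 Antagonist mode: compounds plus R1881 agonist added to MDA-kb2 AR-luc cells, incubated 16 h at 37C. Luciferase reporter luminescence quantified, with multiplexed CellTiter-Fluor readout for cell viability.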

[19] = target: Androgen receptor (Homo sapiens) (UniProt P10275); assay: qHTS assay to identify small molecule agonists of the androgen receptor (AR) signaling pathway (AID 743036; active means well fitted activation curve with a large enough effect in the signal ratio in the repeat runs, with a control signal flat, not every such curve was filed as active; the % refers to the signal ratio)
How it was run: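 Screening used 2,000 AR-bla HEK293 cells per well, treated 16 h at 37C with test compounds in DMSO alongside positive and DMSO-only controls; beta-lactamase activity was then read by LiveBLAzer B/G FRET fluorescence after 2 h at room temperature.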

Measured: Potency

Sequence of Glucocorticoid receptor (Homo sapiens) (P04150 whole entry, looked up): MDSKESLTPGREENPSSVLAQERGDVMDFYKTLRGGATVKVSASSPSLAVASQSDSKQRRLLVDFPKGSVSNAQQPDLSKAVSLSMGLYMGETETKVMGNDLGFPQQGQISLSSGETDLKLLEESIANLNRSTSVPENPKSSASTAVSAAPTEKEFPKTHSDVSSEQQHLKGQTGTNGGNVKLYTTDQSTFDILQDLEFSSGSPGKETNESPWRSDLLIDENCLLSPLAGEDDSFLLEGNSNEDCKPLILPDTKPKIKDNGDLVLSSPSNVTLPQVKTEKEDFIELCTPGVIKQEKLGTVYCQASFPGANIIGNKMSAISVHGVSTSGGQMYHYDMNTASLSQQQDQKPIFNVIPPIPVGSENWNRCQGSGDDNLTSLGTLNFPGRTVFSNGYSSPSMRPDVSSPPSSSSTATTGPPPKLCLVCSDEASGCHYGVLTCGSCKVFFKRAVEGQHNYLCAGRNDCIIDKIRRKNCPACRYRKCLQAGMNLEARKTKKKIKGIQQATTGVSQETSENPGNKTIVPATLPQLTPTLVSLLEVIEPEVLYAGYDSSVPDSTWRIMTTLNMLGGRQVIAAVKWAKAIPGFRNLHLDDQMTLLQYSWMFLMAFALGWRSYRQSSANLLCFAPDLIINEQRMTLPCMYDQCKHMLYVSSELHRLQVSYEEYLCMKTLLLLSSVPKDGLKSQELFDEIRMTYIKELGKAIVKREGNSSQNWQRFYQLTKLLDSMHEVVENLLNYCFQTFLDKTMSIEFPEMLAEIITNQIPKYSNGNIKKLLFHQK
Sequence of Androgen receptor (Homo sapiens) (P10275 whole entry, looked up): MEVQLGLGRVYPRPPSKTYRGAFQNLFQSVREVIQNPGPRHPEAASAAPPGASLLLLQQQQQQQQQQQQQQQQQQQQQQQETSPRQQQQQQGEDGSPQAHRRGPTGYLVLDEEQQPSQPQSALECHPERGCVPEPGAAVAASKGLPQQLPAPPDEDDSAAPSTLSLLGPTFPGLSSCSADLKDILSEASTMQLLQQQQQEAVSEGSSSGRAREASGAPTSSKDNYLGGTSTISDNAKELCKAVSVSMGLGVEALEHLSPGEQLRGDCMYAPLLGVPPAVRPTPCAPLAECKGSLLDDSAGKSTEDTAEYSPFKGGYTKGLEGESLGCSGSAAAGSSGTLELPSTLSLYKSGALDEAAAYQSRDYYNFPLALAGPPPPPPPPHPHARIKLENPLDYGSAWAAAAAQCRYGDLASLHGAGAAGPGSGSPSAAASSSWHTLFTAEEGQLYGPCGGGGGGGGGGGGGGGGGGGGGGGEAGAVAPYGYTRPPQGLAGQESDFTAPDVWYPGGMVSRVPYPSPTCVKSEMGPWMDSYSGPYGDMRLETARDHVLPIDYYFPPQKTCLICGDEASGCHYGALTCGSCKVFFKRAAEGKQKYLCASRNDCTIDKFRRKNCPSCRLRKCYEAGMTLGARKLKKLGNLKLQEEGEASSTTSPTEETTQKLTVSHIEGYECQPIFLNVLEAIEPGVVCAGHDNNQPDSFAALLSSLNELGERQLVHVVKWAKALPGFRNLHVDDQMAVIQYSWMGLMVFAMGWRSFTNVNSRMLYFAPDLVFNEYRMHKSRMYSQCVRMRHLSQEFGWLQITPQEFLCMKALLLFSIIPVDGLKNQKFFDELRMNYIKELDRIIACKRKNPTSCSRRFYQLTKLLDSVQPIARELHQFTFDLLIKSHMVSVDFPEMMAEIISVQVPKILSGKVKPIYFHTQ

Nc1nc2ccccc2[nH]1
not listed: [16] | [17] | [18] | [19]
inactive: all other assays above

CC(C)(C)c1ccc(O)c(C(C)(C)C)c1
active: [11] 27.3 µM | [12] 27.2 µM and 24.3 µM | [13] 30.5 µM and 27.3 µM
inactive: [1] | [2] | [3] | [4] | [5] | [6] | [7] | [15]

Oc1c(Cl)cc(Cl)c(Cl)c1Cc1c(O)c(Cl)cc(Cl)c1Cl
active: [10] 1.69 µM and 21.8 µM and 19.5 µM | [11] 5.96 µM and 3.05 µM and 4.33 µM | [12] 5.96 µM and 3.05 µM and 3.86 µM | [13] 8.41 µM and 3.05 µM and 3.86 µM | [14] 9.52 µM and 1.54 µM and 1.74 µM | [16] 10.7 µM and 1.74 µM | [15] 13.3 µM and 17.2 µM and 19.3 µM | [18] 13.3 µM and 2.16 µM and 5.45 µM
inactive: [1] | [2] | [3] | [4] | [5] | [6] | [7] | [17]

O=C(OCc1ccccc1)c1ccc(O)cc1
active: [13] 61.1 µM
not listed: [16] | [17] | [18] | [19]
inactive: all other assays above

O
inactive and 13.9 µM (active): [11]
inactive and 9.81 µM (active): [12]
not listed: [8] | [9] | [13] | [16] | [17] | [18] | [19]
inactive: all other assays above

C=CS(=O)(=O)O
not listed: [16] | [17] | [18] | [19]
inactive: all other assays above

c1ccc2c(c1)-c1cccc3c1c-2cc1ccccc13
active: [8] 21.4 µM [fluorescent] and 49 µM [fluorescent]
not listed: [9] | [16] | [17] | [18] | [19]
inactive: all other assays above

Clc1ccc2c(c1)C(N1CCNCC1)=Nc1ccccc1O2
active: [11] 26.6 µM and 7.7 µM | [12] 29.8 µM and 9.69 µM | [13] 26.6 µM and 10.9 µM
19 µM (active) and inactive: [9]
not listed: [16] | [17] | [18] | [19]
inactive: all other assays above

COc1ccc(COC(C)=O)cc1
not listed: [8] | [9] | [16] | [17] | [18] | [19]
inactive: all other assays above

c1ccc2n[nH]nc2c1
inactive and 61.1 µM (active): [12]
not listed: [16] | [17] | [18] | [19]
inactive: all other assays above

COc1ccc(CCN(C)CCCC(C#N)(c2ccc(OC)c(OC)c2)C(C)C)cc1OC (stereo unspecified)
inactive: [1] | [2] | [3] | [4] | [5] | [6] | [7] | [10]
active: [11] 13.3 µM and 54.4 µM | [12] 23.7 µM and 27.3 µM

COc1ccc(Cc2cnc(N)nc2N)cc1OC
not listed: [9] | [11] | [12] | [13]
inactive: all other assays above

O=C(O)CCc1ccccc1
not listed: [10] | [16] | [17] | [18] | [19]
inactive: all other assays above

O=S(=O)(O)c1ccc2nc(-c3ccccc3)[nH]c2c1
inactive and 46.2 µM (active): [11]
active: [10] 20.8 µM | [13] 58.2 µM
inactive: [1] | [2] | [3] | [4] | [5] | [6] | [7] | [14] | [15]

c1ccc2c(c1)CCCC2C1=NCCN1 (stereo unspecified)
not listed: [8] | [9] | [16] | [17] | [18] | [19]
inactive: all other assays above

NCCO
inactive and 68.6 µM (active): [12]
not listed: [9] | [13] | [16] | [17] | [18] | [19]
inactive: all other assays above

NC(N)=NC(=O)Cc1c(Cl)cccc1Cl
not listed: [9] | [11] | [16] | [17] | [18] | [19]
inactive: all other assays above

c1cc(C(c2ccc(OCC3CO3)cc2)C(c2ccc(OCC3CO3)cc2)c2ccc(OCC3CO3)cc2)ccc1OCC1CO1 (stereo unspecified)
active: [11] 20.1 µM and 3.43 µM | [12] 357 nM and 385 nM | [13] 6.34 µM and 3.06 µM
not listed: [7] | [16] | [17] | [18] | [19]
inactive: all other assays above

CC(C)CCOC(=O)c1ccc(N(C)C)cc1
inactive: [1] | [2] | [3] | [4] | [5] | [6] | [7] | [10] | [14]

CCCCC(CC)COC(=O)CC(C(=O)OCC(CC)CCCC)S(=O)(=O)O (stereo unspecified)
inactive and 43.3 µM (active): [13]
not listed: [9] | [16] | [17] | [18] | [19]
inactive: all other assays above

OCCOCCN1CCN(C(c2ccccc2)c2ccc(Cl)cc2)CC1 (stereo unspecified)
active: [11] 38.1 µM | [12] 21.4 µM | [13] 30.2 µM
not listed: [8] | [9] | [16] | [17] | [18] | [19]
inactive: all other assays above

CC1COc2c(N3CCN(C)CC3)c(F)cc3c(=O)c(C(=O)O)cn1c23 (stereo unspecified)
not listed: [8] | [9] | [13] | [16] | [17] | [18] | [19]
inactive: all other assays above

Cc1cc(C(C)(C)C)c(O)c(C(C)(C)C)c1
inactive and 27.3 µM (active): [13]
inactive and 30.6 µM (active): [12]
not listed: [9] | [16] | [17] | [18] | [19]
inactive: all other assays above

Cc1occc(=O)c1OC(=O)C(C)C
not listed: [12] | [16] | [17] | [18] | [19]
inactive: all other assays above

C=C(C)C(=O)O
not listed: [9] | [16] | [17] | [18] | [19]
inactive: all other assays above

CC(=O)CC(C)=O
not listed: [8] | [9] | [13] | [16] | [17] | [18] | [19]
inactive: all other assays above

C/C=C/c1ccc(OCC)c(O)c1
not listed: [13] | [16] | [17] | [18] | [19]
inactive: all other assays above
